# Data from ChEMBL document CHEMBL1961873, “Compounds: GSK PKIS; Assays: Nanosyn kinase panel” (2012).
# “And” between values parts separate entries of the source, which are not always exact repeats. Equal entries are not always repeated.
# Columns and labels:
# [1] = biological target: Mast/stem cell growth factor receptor Kit (Homo sapiens) (UniProt P10721); settings: at 1 µM
# [2] = system: Mast/stem cell growth factor receptor Kit (Homo sapiens), P10721 [D816V]; settings: at 0.1 µM
# [3] = system: Mast/stem cell growth factor receptor Kit (Homo sapiens), P10721 [D816V]; settings: at 1 µM
# [4] = system: Mast/stem cell growth factor receptor Kit (Homo sapiens), P10721 [T670I]; settings: at 0.1 µM
# Chain of Mast/stem cell growth factor receptor Kit (Homo sapiens), P10721 [T670I] (P10721 whole entry T670I): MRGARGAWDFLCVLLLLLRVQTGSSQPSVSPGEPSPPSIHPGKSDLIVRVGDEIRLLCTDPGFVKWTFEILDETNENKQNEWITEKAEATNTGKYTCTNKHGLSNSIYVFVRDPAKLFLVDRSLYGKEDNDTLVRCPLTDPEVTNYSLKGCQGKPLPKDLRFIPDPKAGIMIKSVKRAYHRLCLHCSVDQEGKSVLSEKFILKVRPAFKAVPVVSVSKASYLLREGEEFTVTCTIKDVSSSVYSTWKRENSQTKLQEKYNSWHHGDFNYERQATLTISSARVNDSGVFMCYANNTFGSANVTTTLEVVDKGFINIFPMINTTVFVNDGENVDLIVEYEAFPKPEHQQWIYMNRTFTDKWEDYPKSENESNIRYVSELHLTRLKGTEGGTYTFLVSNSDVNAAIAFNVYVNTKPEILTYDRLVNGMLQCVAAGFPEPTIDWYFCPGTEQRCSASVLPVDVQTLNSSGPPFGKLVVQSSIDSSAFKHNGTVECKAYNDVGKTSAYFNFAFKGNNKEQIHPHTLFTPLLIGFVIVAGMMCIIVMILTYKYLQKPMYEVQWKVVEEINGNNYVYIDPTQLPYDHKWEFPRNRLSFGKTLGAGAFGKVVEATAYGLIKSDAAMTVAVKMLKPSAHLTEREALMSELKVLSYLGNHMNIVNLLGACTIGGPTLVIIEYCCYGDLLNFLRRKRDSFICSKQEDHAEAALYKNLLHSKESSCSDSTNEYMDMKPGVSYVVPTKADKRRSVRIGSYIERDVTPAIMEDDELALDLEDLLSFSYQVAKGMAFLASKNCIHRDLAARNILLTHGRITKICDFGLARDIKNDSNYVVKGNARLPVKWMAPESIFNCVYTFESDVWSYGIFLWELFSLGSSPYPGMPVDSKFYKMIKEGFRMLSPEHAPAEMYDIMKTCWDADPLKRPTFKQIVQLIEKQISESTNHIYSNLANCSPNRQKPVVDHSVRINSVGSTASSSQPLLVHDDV
# [5] = system: Mast/stem cell growth factor receptor Kit (Homo sapiens), P10721 [T670I]; settings: at 1 µM
# [6] = system: Mast/stem cell growth factor receptor Kit (Homo sapiens), P10721 [V560G]; settings: at 0.1 µM
# Chain of Mast/stem cell growth factor receptor Kit (Homo sapiens), P10721 [V560G] (P10721 whole entry V560G): as the sequence (P10721 whole entry T670I) above, with V560G, I670T counted along it
# [7] = system: Mast/stem cell growth factor receptor Kit (Homo sapiens), P10721 [V560G]; settings: at 1 µM
# [8] = biological target: Tyrosine-protein kinase Lck (Homo sapiens) (UniProt P06239); settings: at 0.1 µM
# Chain of Tyrosine-protein kinase Lck (Homo sapiens) (P06239 2-509 limits assumed): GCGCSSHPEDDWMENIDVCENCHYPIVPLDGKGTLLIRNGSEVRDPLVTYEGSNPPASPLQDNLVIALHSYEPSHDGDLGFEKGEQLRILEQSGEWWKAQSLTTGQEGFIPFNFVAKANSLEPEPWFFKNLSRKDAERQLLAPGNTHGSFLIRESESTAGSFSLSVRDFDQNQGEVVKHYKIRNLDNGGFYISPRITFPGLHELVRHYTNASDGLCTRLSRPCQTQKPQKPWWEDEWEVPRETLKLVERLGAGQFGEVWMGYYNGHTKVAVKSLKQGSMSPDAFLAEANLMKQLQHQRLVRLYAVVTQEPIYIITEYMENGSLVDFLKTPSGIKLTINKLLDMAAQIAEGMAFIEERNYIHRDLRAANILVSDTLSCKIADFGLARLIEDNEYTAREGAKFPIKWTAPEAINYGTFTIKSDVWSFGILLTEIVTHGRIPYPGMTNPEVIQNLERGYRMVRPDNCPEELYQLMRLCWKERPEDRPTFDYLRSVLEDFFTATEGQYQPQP
# [9] = biological target: Tyrosine-protein kinase Lck (Homo sapiens) (UniProt P06239); settings: at 1 µM
# [10] = biological target: Leukocyte tyrosine kinase receptor (Homo sapiens) (UniProt P29376); settings: at 0.1 µM
# Chain of Leukocyte tyrosine kinase receptor (Homo sapiens) (P29376 whole entry): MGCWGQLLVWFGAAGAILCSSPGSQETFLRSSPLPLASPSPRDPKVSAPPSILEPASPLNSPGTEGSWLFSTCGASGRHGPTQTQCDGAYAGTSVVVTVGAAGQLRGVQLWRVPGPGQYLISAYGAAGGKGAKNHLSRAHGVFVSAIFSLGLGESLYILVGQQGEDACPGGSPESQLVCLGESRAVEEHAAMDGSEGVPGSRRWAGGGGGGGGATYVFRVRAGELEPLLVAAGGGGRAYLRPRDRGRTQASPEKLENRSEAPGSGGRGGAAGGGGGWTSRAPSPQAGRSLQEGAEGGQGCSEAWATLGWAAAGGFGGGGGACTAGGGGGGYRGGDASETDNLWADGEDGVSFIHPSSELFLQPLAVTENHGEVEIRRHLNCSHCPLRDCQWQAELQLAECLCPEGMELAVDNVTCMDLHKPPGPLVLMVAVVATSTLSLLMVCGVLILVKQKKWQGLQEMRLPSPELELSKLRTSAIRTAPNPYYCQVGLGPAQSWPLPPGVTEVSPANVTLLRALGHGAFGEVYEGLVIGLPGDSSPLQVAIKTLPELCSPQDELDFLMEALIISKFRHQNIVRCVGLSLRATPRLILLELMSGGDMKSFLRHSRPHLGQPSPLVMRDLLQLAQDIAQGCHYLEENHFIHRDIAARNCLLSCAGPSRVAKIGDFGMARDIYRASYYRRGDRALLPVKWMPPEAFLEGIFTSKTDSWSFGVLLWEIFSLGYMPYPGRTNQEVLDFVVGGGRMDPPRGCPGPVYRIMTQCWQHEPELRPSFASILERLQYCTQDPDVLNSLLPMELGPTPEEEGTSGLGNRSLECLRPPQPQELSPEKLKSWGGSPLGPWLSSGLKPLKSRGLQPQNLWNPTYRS
# Chain of Mast/stem cell growth factor receptor Kit (Homo sapiens) (P10721 whole entry): as the sequence (P10721 whole entry T670I) above, with I670T counted along it
# Chain of Mast/stem cell growth factor receptor Kit (Homo sapiens), P10721 [D816V] (P10721 whole entry D816V): as the sequence (P10721 whole entry T670I) above, with I670T, D816V counted along it
SMILES,inhibition [1],inhibition [2],inhibition [3],inhibition [4],inhibition [5],inhibition [6],inhibition [7],inhibition [8],inhibition [9],inhibition [10]
CC1=C(C(=O)Nc2ccc3[nH]ncc3c2)C(c2ccc(F)cc2)N=C(c2ccc(C(F)(F)F)nc2)N1 (centres undefined),5.44%,-0.02%,-2.78%,1.78%,1.33%,1.39%,3.28%,3.06%,2.27%,1.67%
Cc1ccc(-c2cc3c(NC(=O)C4CC4)ncnc3o2)cc1,32.2%,4.08%,5.68%,4.38%,8.01%,-2.51%,0.4%,2.92%,11.2%,4.28%
CN1CCC(n2cnc(-c3ccc(F)cc3)c2-c2ccnc(NCCO)n2)CC1,10.7%,1.99%,7.69%,3.05%,6.22%,-1.29%,-0.38%,2%,1.46%,4.62%
Fc1cccc(COc2ccc(Nc3ncncc3C#Cc3ccccc3)cc2Cl)c1,7.97%,9.06%,7.92%,3.83%,6.38%,-1.39%,-0.04%,1.72%,2%,4.37%
CS(=O)(=O)CCNCc1ccc(-c2ccc3ncnc(Nc4ccc(OCc5ccccc5)cc4)c3c2)o1,8.96%,2.54%,2.47%,3.32%,4.61%,4.25%,1.48%,4.19%,22%,4.28%
COc1ccc(-c2nn3ncccc3c2-c2ccnc(Nc3ccc(F)c(F)c3)n2)cc1,28.2%,6.57%,5.39%,3.81%,11.5%,-0.18%,4.13%,7.63%,39.1%,4.19%
Nc1ncnc2occ(-c3ccc(NC(=O)Nc4cc(C(F)(F)F)ccc4F)cc3)c12,102% and 99.8%,2.13% and -0.16%,3.55% and 0.01%,64.5% and 57%,85.6% and 96%,70.7% and 81.8%,78.7% and 97.7%,10.9% and 3.28%,,7.84% and 2.37%
Cn1c(-c2nonc2N)nc2cnccc21,5.33%,1.72%,2.94%,2.83%,2.49%,-0.55%,-0.31%,2.46%,3.49%,2.56%
O=C(O[C@H]1CN[C@H](C#Cc2cc3ncnc(Nc4ccc5c(cnn5Cc5ccccc5)c4)c3s2)C1)N1CCOCC1,0.9%,-4.43%,-0.62%,-1.83%,-1.48%,-1.18%,-0.48%,0.34%,6.67%,0.04%
CS(=O)(=O)Nc1ccc(-c2cc(-c3ccccc3)cc(C(N)=O)c2N)cc1,21%,-0.43%,-0.86%,-1.07%,4.26%,-0.45%,-2.55%,1.3%,2.43%,2.46%
Cc1cc(O)cc(C)c1/C=C/c1cncc(C(=O)OC(C)(C)C)c1,85.7%,1.84%,-1.16%,4.32%,2.87%,2.94%,18.4%,4.23%,26.8%,2.71%
COC(=O)Nc1nc2ccc(Oc3ccc(NC(=O)Nc4cc(C(F)(F)F)ccc4F)cc3)cc2s1,73.9%,-1.16%,-0.29%,14.4%,46.7%,19.8%,73.7%,15.2%,47.1%,1.83%
COc1cc(N2CCN(C(C)C)CC2)ccc1Nc1nc(Nc2cccc3ncccc23)c2cc[nH]c2n1,2.29%,-1.39%,-2.2%,0.28%,0.54%,0.73%,6.87%,0.42%,3.07%,34.7%
CCCNc1cccc(-n2ncc3c(N/N=C/c4ccncc4)ncnc32)c1,23.7%,-0.57%,9.89%,1.36%,5.45%,7.17%,13.4%,23.1%,68.3%,1.2%
COc1ccc(Nc2ncc(-c3ccccc3)o2)cc1OC,95.9%,-0.42%,1.76%,46.1%,90.3%,45.7%,84.8%,2.31%,21.2%,1.44%
Cc1nnc(-c2cccc(-c3ccc(C(=O)NCC4CC4)cc3)c2)o1,9.77%,1.04%,7.79%,5.46%,5.66%,0.29%,2.8%,2.77%,2.64%,4.15%

SMILES,inhibition [1],inhibition [2],inhibition [3],inhibition [4],inhibition [5],inhibition [6],inhibition [7],inhibition [8],inhibition [9],inhibition [10]
COc1cccc(-n2ncc3c(N/N=C/c4ccc(C(=O)NCCN(C)C)cc4)ncnc32)c1,65.8%,7.1%,15%,6.62%,52.3%,2.06%,5.99%,72.9%,94.4%,2.24%
CN1CCC(C(=O)Nc2n[nH]c3nc(-c4ccc(O)cc4)c(Br)cc23)CC1,12.5% and 9.42%,4.08% and -0.48%,5.39% and 3.49%,2.44% and 0.42%,4.98% and 0.1%,-0.43% and 0.93%,0.37% and -0.64%,-0.45% and 3.18%,7.96% and 12.4%,11.7% and 9.83%
c1cnn2ncc(-c3ccnc(NCCCN4CCOCC4)n3)c2c1,5.88%,6.89%,4.06%,9.96%,3.97%,-0.98%,-1.13%,1.55%,1.64%,2.87%
COc1cc(N2CCN(C(C)C)CC2)ccc1Nc1nc(Nc2cccc(F)c2C(=O)O)c2cc[nH]c2n1,8.76%,3.82%,3.22%,2.33%,3.08%,-0.92%,0.71%,1.92%,2.86%,66.4%
NS(=O)(=O)c1ccc(N/N=C2\C(=O)Nc3ccc(C(=O)NCc4ccncc4)cc32)cc1,12.5%,3.05%,12.7%,1.57%,4.42%,1.34%,10.7%,2.05%,8.27%,2.1%
CCN1CCC(C(=O)Nc2n[nH]c3nnc(-c4cccc(F)c4F)cc23)CC1,2.87%,-0.19%,-1.53%,3.1%,-0.26%,0.02%,3.46%,-0.07%,2.23%,-0.09%
N#Cc1ccc2c(-c3ccnc(NC4CC4)n3)c(-c3ccc(F)cc3)nn2c1,20.2%,-1.04%,2.35%,1.28%,0.73%,0.24%,1.17%,1.08%,0.11%,1.05%
O=C(O[C@H]1CN[C@H](C#Cc2cc3ncnc(Nc4ccc(OCc5cccc(F)c5)c(Cl)c4)c3s2)C1)N1CCOCC1,6.15%,7.97%,7.17%,4.04%,5.91%,-2.49%,-1.75%,1.76%,1.88%,4.09%
COc1ccc2ncn(-c3cc(O[C@H](C)c4ccccc4C(F)(F)F)c(C(N)=O)s3)c2c1,14.7%,-1.17%,2.71%,1.09%,3.92%,0.71%,2.83%,0.65%,2.2%,0.48%
NS(=O)(=O)c1ccc(N/N=C2\C(=O)Nc3cccc(CCc4ccncc4)c32)cc1,63.7%,2.92%,5.18%,6.45%,15%,4.31%,14.1%,2.22%,5.75%,1.69%
CCn1c(-c2nonc2N)nc2cncc(C(=O)NCCNC)c21,11.8%,12.8%,3.67%,3.08%,6%,-0.72%,0.98%,2.21%,3.67%,5.21%
CN(C)CCNC(=O)Nc1ccc(N(C)c2ccnc(Nc3ccc(CS(C)(=O)=O)cc3)n2)cc1,57.6%,3.66%,3.76%,4.26%,6.89%,11.7%,54.1%,3.05%,8.53%,3.62%
c1ccc(-c2n[nH]cc2-c2ccnc(-c3ccc(OCCn4ccnc4)cc3)c2)nc1,11.4%,3.19%,19.5%,1.86%,3.3%,1.49%,4.59%,0.89%,12.7%,0.8%
Nc1nccc(-c2c(-c3ccc(F)cc3)ncn2C2CCNCC2)n1,-2.8% and 0.85%,13% and -2.76%,1.63% and 3.54%,-2.81% and 0.49%,-3.42% and -0.01%,1.31% and 1.87%,3.68% and 1.62%,1.27% and 4.01%,14.3% and 17.1%,-2.04% and 0.7%
COc1cc(Nc2ncc(-c3ccccc3)o2)cc(OC)c1,97.2%,3.13%,2.77%,21.6%,81.7%,33.6%,83.5%,2.6%,14.5%,4.67%
